A word on the AC50: it is the midpoint of the concentration-response curve, whichever way the signal moves.

The source made the active and inactive calls. Rule for the calls: active = hit-call score of the fitted dose curve at least 0.9, where 1 is the maximum; inactive = score below 0.9.

The values that follow come from PubChem BioAssay (EPA / NIEHS).

The nature of this assay: Tanguay_ZF_120hpf_MO24: Oregon State University Tanguay Lab 24 Hour Post-fertilization zebrafish Assay for Mortality (AID 2284389). As for the experimental part:
Tanguay_ZF_120hpf is a whole embryo, multiplexed endpoint assay using zebrafish larvae exposed for 120 hours post fertilization on a 96-well plate.Tanguay_ZF_120hpf_MO24 is one of one assay component(s) measured or calculated from the Tanguay_ZF_120hpf assay. It is designed to make measurements of zebrafish development as detected with brightfield microscopy of developing zebrafish embryos.Data from the assay component Tanguay_ZF_120hpf_MO24 was analyzed into 1 assay endpoints. This assay endpoint, Tanguay_ZF_120hpf_MO24, was analyzed in the positive analysis fitting direction relative to DMSO as the negative control and baseline of activity. Using a type of viability reporter, gain-of-signal activity can be used to understand changes in developmentals as they relate to the whole embryo. To generalize the intended target to other relatable targets, this assay endpoint is annotated to the zebrafish development intended target family, where the subfamily is embryonic mortality.
Zebrafish husbandry: Tropical 5D wild-type adult zebrafish were housed in at an approximate density of 1000 per 100 gallon tank at the Sinnhuber Aquatic Research Laboratory, Oregon State University, Corvallis, OR. Each tank was kept at standard laboratory conditions of 28C on a 14-h light/10-h dark photoperiod in fish water consisting of reverse osmosis water supplemented with a commercially available salt (Instant Ocean). Spawning funnels were placed into the tanks the night prior, and embryos were collected and staged. To increase bioavailability, the chorion was enzymatically removed using pronase (63.6mg/ml, >/= 3.5U/mg, Sigma-Aldrich: P5147) at 4 hours post fertilization (hpf) using a custom automated dechorionator.Chemical exposures: Six hpf dechorionated embryos were placed 1 embryo per well in a 96-well plate prefilled with 90 ul of EM using automated embryo placement systems (AEPS). Ten microliters of each row of dilution plate 2 was added to 2 exposure plates. The final DMSO concentration used was 0.64% (vol/vol). Thirty-two embryos were also exposed to 5uM trimethyltin chloride (positive control). Plates were sealed to prevent evaporation and foil covered to reduce light exposure and kept in a 28C incubator. Embryos were statically exposed until 120 hpf. At 24 hpf, embryos were assessed for photomotor response using a custom photomotor response analysis tool (PRAT) and for developmental toxicity endpoints (MO24: mortality at 24 hpf, DP: developmental progression, SM: spontaneous movement, and NC: notochord distortion). At 120 hpf, locomotor activity was measured using Viewpoint Zebralab and assessed for 13 endpoints. Zebrafish acquisition and analysis program (ZAAP), a custom program designed to inventory, acquire, and manage zebrafish data, was used to collect developmental endpoints as either present or absent (i.e., binary responses were recorded). If mortality occurred for an embryo (at either 24 or 120 hpf), the non-mortality endpoints were not measured.
`OCC(F)(F)C(F)(F)C(F)(F)C(F)F`: the outcome was inactive.

As to `O=C(O)C(F)(OC(F)(F)C(F)(OC(F)(F)C(F)(OC(F)(F)C(F)(F)C(F)(F)F)C(F)(F)F)C(F)(F)F)C(F)(F)F` (stereo not given), the compound was classed as inactive.

As for `C=CC(=O)OCC(F)(F)C(F)(F)C(F)(F)C(F)(F)COC(=O)C=C`, the AC50 is 28.3 µM (active).

Take `OCCCC(F)(F)C(F)(F)C(F)(F)F`: the compound was called inactive.

Consider `O=S(=O)(OCCOC(F)(F)F)C(F)(F)F`, for which the call was inactive.

In the case of `OCC(F)(F)C(F)(F)C(F)(F)C(F)(F)C(F)(F)C(F)F`, the compound was classed as inactive.

Turning to `O=P(O)(O)OCCC(F)(F)C(F)(F)C(F)(F)C(F)(F)C(F)(F)C(F)(F)F`, the outcome was inactive.

Regarding `FC(F)(F)C(F)(F)C(F)(F)C(F)(F)C(F)(F)C(F)(F)C(F)(F)C(F)(F)F`, the call was inactive.

`FC(F)(F)C(F)(F)C(F)(F)C(F)(F)C(F)(F)C(F)(F)C(F)(F)C(F)(F)CCS`: the compound was classed as inactive.

Consider `FC(F)(F)C(F)(F)C(F)(F)C(F)(F)C(F)(F)C(F)(F)C(F)(F)Br`, for which the call was inactive.

For `O=C(O)C(F)(F)C(F)(F)C(F)F`, the result was inactive.

Take `O=C(O)C(F)(F)C(F)(F)F`: the compound was called inactive.

As to `O=C(O)C(F)(F)C(F)(F)C(F)(F)C(F)(F)C(F)(F)C(F)(F)C(F)(F)C(F)(F)C(F)(F)C(F)F`, the compound was classed as inactive.

Regarding `FC(F)(F)C(F)(F)C(F)(F)N(C(F)(F)C(F)(F)C(F)(F)F)C(F)(F)C(F)(F)C(F)(F)F`, the result was inactive.

On to `O=C(O)C(F)(OC(F)(F)C(F)(OC(F)(F)C(F)(F)C(F)(F)F)C(F)(F)F)C(F)(F)F` (stereo not given), for which the compound was classed as inactive.

In the case of `OCC(F)(F)C(F)(F)C(F)(F)F`, the result was inactive.

`N=C(N)C(F)(F)C(F)(F)C(F)(F)C(F)(F)C(F)(F)C(F)(F)C(F)(F)F`: the result was inactive.

As to `O=C(O)C(F)(F)C(F)(F)OC(F)(F)F`, the compound was called inactive.

Regarding `COC(=O)CCC(F)(F)C(F)(F)C(F)(F)C(F)(F)F`, the compound was classed as inactive.

Turning to `FC(F)(F)C(F)(F)C(F)(F)C(F)(F)C(F)(F)C(F)(F)CC1CO1` (stereo not given), the compound was called inactive.

In the case of `O=C(O)C=C(C(F)(F)F)C(F)(F)F`, the compound was classed as inactive.

For the compound `FC(F)(F)C(F)(F)C(F)(F)C(F)(F)CCI`, the call was inactive.

For the compound `CC(C)(C)C(=O)CC(=O)C(F)(F)C(F)(F)C(F)(F)F`, the compound was classed as inactive.

Consider `FC1CC(F)(F)C(F)(F)C1(F)F` (stereo not given), for which the call was inactive.

As to `O=C(CC(=O)C(F)(F)C(F)(F)F)C(F)(F)F`, the compound was classed as inactive.

With `NC(=O)C(F)(F)C(F)(F)C(F)(F)C(F)(F)F`, the call was inactive.

Turning to `C=CC(=O)OCC(F)(F)C(F)(F)C(F)(F)C(F)(F)C(F)(F)C(F)(F)C(F)(F)F`, the result was inactive.

As to `O=C(O)C(F)(F)C(F)(F)C(F)(F)C(F)(F)C(F)(F)C(F)(F)C(F)(F)C(F)(F)C(F)(F)C(F)(F)C(F)(F)C(F)(F)F`, the compound was classed as inactive.

On to `C=C(C)C(=O)OCCC(F)(F)C(F)(F)C(F)(F)C(F)(F)C(F)(C(F)(F)F)C(F)(F)F`, for which the compound was called inactive.

Take `OCCCC(F)(F)C(F)(F)C(F)(F)C(F)(F)C(F)(F)C(F)(F)C(F)(F)F`: the compound was classed as inactive.

For `CCCCCCCCC(F)(F)C(F)(F)C(F)(F)C(F)(F)C(F)(F)C(F)(F)F`, the compound was called inactive.

As for `C=CC(F)(F)C(F)(F)C(F)(F)C(F)(F)C(F)(F)C(F)(F)C(F)(F)C(F)(F)F`, the compound was called inactive.

For the compound `O=C(O)C(F)(F)C(F)(F)C(F)(F)C(F)(F)C(F)(F)C(F)(F)C(F)(F)C(F)(F)Cl`, the outcome was inactive.

In the case of `FC(F)(F)C(F)(F)C(F)(F)C(F)(F)C(F)(F)CCI`, the outcome was inactive.

On to `C=C(C)C(=O)OCC(F)(F)C(F)(F)C(F)(F)C(F)(F)C(F)(F)C(F)(F)C(F)(F)F`, for which the compound was classed as inactive.

Take `FC(F)(F)C(F)(F)C(F)(F)CI`: the call was inactive.

Regarding `O=C(O)C(F)(F)C(F)(F)C(F)(F)C(F)(F)F`, the compound was classed as inactive.

For the compound `C=CC(F)(F)C(F)(F)C(F)(F)C(F)(F)C(F)(F)C(F)(F)C(F)(F)C(F)(F)C=C`, the outcome was inactive.

For the compound `OCC(F)(F)C(F)(F)C(F)(F)C(F)(F)C(F)(F)C(F)(F)F`, the call was inactive.

Regarding `O=C(O)C(F)(F)C(F)(F)C(F)(F)C(F)(F)C(F)(F)C(F)(F)C(F)(F)C(F)(F)C(F)(F)C(F)(F)C(F)(F)C(F)(F)C(F)(F)F`, the result was inactive.
